Consider 95 molecules from PubChem BioAssay AID2314 (National Center for Advancing Translational Sciences (NCATS), 2010).

Screen size: about 300,000 compounds; about 37,000 (12%) were called active. Cut-off read from the data, not from the text of the source: active = max response mostly above about 13% (no sharp cut-off); inactive = mostly below about 14%. For the sample, actives were picked, then their nearest neighbours and some compounds at random.

This assay in a line: Cycloheximide Counterscreen for Small Molecule Inhibitors of Shiga Toxin. Note: read at 38.3 µM for the half of the compounds with a filed dose; 0% is about no effect. As to conditions: cell reporter, cycloheximide protein synthesis inhibition counterscreen; hits give high values. (In general: Counterscreens check selectivity or assay interference.)
For the molecule `C=CCNC(=S)NNC(=O)COc1c(Cl)cc(Cl)cc1Cl`, the max response is -3.49% (inactive).
`O=C(NCCc1c[nH]c2ccccc12)C(=O)NCC1CCCO1` (stereo not given): the max response is -2.43% (inactive).
As for `Cc1cccc(C(=O)NNC(=O)CSc2nnc(C(C)C)n2C)c1`, the figure is -5.35% (inactive).
Turning to `COc1ccccc1NC1=NC(c2ccc(Cl)cc2)N=C(N)N1` (stereo not given), the max response was 2.63% (inactive).
As for `O=c1oc2ccccc2cc1-c1cn(-c2ccccc2)c(=S)[nH]1`, the figure is 7.59% (inactive); as for `O=C(Nc1cccc(F)c1)[C@@H]1CCCN1`, -0.0627% (inactive).
Regarding `Cc1cccc(NC(=O)CCN2CC(C)CC(C)C2)c1` (stereo not given), the max response is -2.06% (inactive).
For the molecule `CC(=O)N(c1ccc2oc(=O)sc2c1)S(=O)(=O)c1ccc(C)cc1`, the max response was -5.66% (inactive).
Take `O=S(=O)(Nc1ccc(OC(F)(F)F)cc1)c1cccc2nonc12`: the max response is -2.47% (inactive).
As for `Cn1c(SCC(=O)C(C)(C)C)nnc1-c1ccccn1`, the max response is 18.9% (inactive).
As for `Cc1nc(SCC(=O)NC2CCCC2)[nH]c(=O)c1C`, the figure is 0.618% (inactive).
For `O=C(NC(Cc1c[nH]c2ccccc12)C(=O)N/N=C/c1ccc(Br)cc1)c1cccs1` (stereo not given), the max response is 1.73% (inactive).
As for `COc1ccc(-n2cnnc2SCC(=O)Nc2cccc(S(N)(=O)=O)c2)cc1`, the figure is -5.17% (inactive).
Turning to `O=C(CSC(=S)N1CCOCC1)c1cc(Br)cc(Br)c1O`, the max response is -5.21% (inactive).
As for `Cc1ccc(-n2c(O)c(C=NCC3CCCO3)c(=O)[nH]c2=O)c(C)c1` (stereo not given), the figure is -0.95% (inactive).
Then `CC(C)=C(NC(=O)c1ccccc1)C(=O)N/N=C(\C)c1ccccc1O`, with 1.01% (inactive).
Then `CC(=O)c1ccc(NC(=O)CCc2nnc3ccc(NCc4ccco4)nn23)cc1`, with 40.6% (active).
As for `Cc1occc1C(=O)Nc1cccc(Cn2cccn2)c1`, the max response is 10.7% (inactive).
As for `Cc1cc(-c2nnc(CCC(=O)NC(c3ccccc3)c3ccccc3)o2)no1`, the figure is 25.2% (active); as for `Cc1ccc2sc(NNC(=O)c3ccc4c(c3)OCCO4)nc2c1C`, 5.17% (inactive); as for `CCOC(=O)c1sc(NC(=O)CSc2n[nH]c(CC)n2)nc1C`, 0.587% (inactive).
Consider `CC1(c2ccc3ccccc3c2)NC(=O)N(CC(N)=O)C1=O` (stereo not given), for which the max response was -1.55% (inactive).
In the case of `Cc1ccc(N2CCN(c3ccc([N+](=O)[O-])cn3)CC2)c(C)c1`, the max response was -4.64% (inactive).
As for `Cc1oc2cc(Br)c(O)c(Br)c2c1C(=O)c1ccccc1`, the max response is 13.7% (inactive).
On to `Cc1ccc(SCCN2C(=O)NC(C)(C)C2=O)cc1`, for which the max response was -0.406% (inactive).
`COc1ccccc1N1N=C(c2cccs2)CC1c1ccccc1` (stereo not given): the max response is 6.34% (inactive).
Then `O=C(Nc1ccc(Cl)cc1)c1ccsn1`, with 50.1% (active).
For the molecule `CCc1ccccc1NC(=O)CSc1nnc([C@@H](NC(=O)OC(C)(C)C)C(C)CC)o1` (stereo not given in full), the max response is -3.76% (inactive).
For `CCOC(=O)CSc1nnc(NC(=O)c2cccc(S(=O)(=O)N3CCCC3)c2)s1`, the max response was -1.74% (inactive).
As for `O=C(COC(=O)/C=C/c1ccc2c(c1)OCO2)NC1CCS(=O)(=O)C1` (stereo not given), the figure is 2.81% (inactive).
As for `CCOc1ccccc1NS(=O)(=O)c1c[nH]c(C(=O)OC)c1`, the figure is -0.295% (inactive); as for `CC(C)CC(CC(C)C)=NNC(=O)c1ccc(CSc2nncn2C)cc1`, -1.48% (inactive); as for `COc1cccc(NC(=O)COC(=O)CCOc2ccccc2OC)c1`, -1.24% (inactive).
As for `CC1CC(C)CN(CCCNC(=O)c2csc3c2CCCCC3)C1` (stereo not given), the figure is 13.5% (inactive); as for `Cc1ccc(NC(=O)NC(=O)c2ccccc2)cc1F`, 25.9% (active); as for `O=C(O)c1ccc(NC(=O)c2cn(-c3ccccc3)nc2-c2ccc(Cl)cc2)cc1`, 10.4% (inactive).
On to `O=C(c1cccc([N+](=O)[O-])c1)N1CCN(C(=O)c2ccco2)CC1`, for which the max response was -0.729% (inactive).
Then `C/C(=N\NC(=O)c1nc(C)cc(C)n1)c1ccccc1`, with 31.4% (active); and `Cc1ccc(OCC(=O)NCCCNC(=O)c2cccnc2)cc1C`, with -4.42% (inactive); and `Cn1c(=O)c(C(=O)Nc2ncccn2)c(O)c2ccccc21`, with 17.3% (active).
Then `COc1ccc2c(Cl)c(-c3nnco3)sc2c1`, with 0.855% (inactive); and `Cc1ccc(-n2c(Cc3cccs3)nnc2SCC(=O)OC(C)C)cc1`, with 18.3% (inactive); and `Cc1ccc(C2=C/C(=C\c3cccnc3)C(=O)O2)cc1`, with -1.01% (inactive).
On to `O=C(N/N=C/c1c[nH]c2ccccc12)c1ccccc1O`, for which the max response is 29.2% (active).
For the molecule `COc1ccc(-c2c(C#Cc3ccccc3)c3ccccc3n2C)cc1`, the max response was 40% (active).
As for `CCN(CC)CCCNC(=O)c1ccc2c(=O)n(Cc3ccc4c(c3)OCO4)c(=S)[nH]c2c1`, the figure is 5.61% (inactive).
For `O=C(NCc1ccccn1)Nc1ccc(F)cc1`, the max response is -3.36% (inactive).
Turning to `Cc1nc(NC(=O)c2cccc(Cl)c2)sc1-c1csc(Nc2cccc(Cl)c2)n1`, the max response was -1.16% (inactive).
As for `CC(=O)Nc1ccc(NC(=O)C(C)OC(=O)c2ccccc2C(=O)c2ccc(Cl)c([N+](=O)[O-])c2)cc1` (stereo not given), the figure is 8.13% (inactive); as for `COc1ccc(-c2c(C(C)=O)c(C)nc3sc4c(=O)n(-c5ccc(C)cc5)nnc4c23)cc1`, -1.79% (inactive); as for `Cc1no[n+]([O-])c1COc1ccccc1/C=C1\NC(=S)NC1=O`, 5.18% (inactive).
For `Cc1noc(C)c1/C=N/Nc1ccc2ccccc2n1`, the max response was 39.1% (active).
Consider `O=c1cc(CN2CCN(S(=O)(=O)/C=C/c3ccccc3)CC2)c2ccc(O)cc2o1`, for which the max response is -1.39% (inactive).
As for `O=C(/C=C/c1ccc(F)cc1)Nc1cccc(S(=O)(=O)Nc2cccc(C(F)(F)F)c2)c1`, the figure is -2.37% (inactive).
As for `CCOc1cccc(-c2nn3c(-c4ccccn4)nnc3s2)c1`, the figure is 22.6% (active); as for `O=C(NCCNc1ccc([N+](=O)[O-])cc1Cl)c1ccccc1F`, 12.9% (inactive).
Then `Cc1cc(C)c(C#N)c(Nc2cccc(Br)c2)n1`, with 0.576% (inactive); and `COC(=O)c1ccc(OC(=O)c2nn(C)cc2Cl)c(OC)c1`, with 8.01% (inactive).
As for `CCOC(=O)CNC(=O)/C(=C\c1ccc(F)cc1)NC(=O)c1ccccc1`, the max response is -0.456% (inactive).
`Cn1c(=O)n(C)c2cc(S(=O)(=O)Nc3ccc(F)cc3)ccc21`: the max response is 1.27% (inactive).
With `Nc1ccc(C(=O)Nc2ccccc2N)cc1`, the max response was 5.95% (inactive).
Then `COc1cccc(C(=O)Nc2ccc(N3CCCC3)cc2)c1`, with 30.8% (active); and `Cc1occc1C(=O)NNC(=S)NCC(C)C`, with -3.12% (inactive).
Take `Cc1cc(C)c(S(=O)(=O)NCC2CCC(C(=O)NCc3ccc4c(c3)OCO4)CC2)c(C)c1` (stereo not given): the max response was -0.416% (inactive).
In the case of `O=C(c1cc2ccccc2s1)N1CCN(c2ccccn2)CC1`, the max response was -0.772% (inactive).
Then `C=CCN1C(=O)C(Cc2cccc(Cl)c2)S/C1=N/N=C/c1ccco1` (stereo not given), with 6.81% (inactive); and `CCCN1CCn2c3c(c4cc(Br)ccc42)CCCC31` (stereo not given), with 25.3% (active).
For the molecule `COc1ccc(S(=O)(=O)NC(C)c2ccccc2)cc1C(=O)N1CCCCC1` (stereo not given), the max response was 8.07% (inactive).
Take `Cc1ccc2nc(C)c3c(c2c1)N(c1ccccc1)CC3`: the max response is -1.78% (inactive).
Turning to `COC(=O)C(C)n1cnc2c(nnn2-c2ccc(F)cc2)c1=O` (stereo not given), the max response is -2.37% (inactive).
Then `O=C(Nc1cccc(S(=O)(=O)Nc2ccc(Cl)cc2)c1)c1ccc2c(c1)OCCO2`, with 12.5% (active); and `Cc1ccc(Cn2ncc3c4sc(C)cc4n(C)c3c2=O)c(C)c1`, with 5.87% (inactive); and `COc1ccc(-c2cn3ccsc3n2)cc1`, with 42.7% (active).
Then `O=S(=O)(c1ccc(-c2ccno2)s1)N1CCCCC1`, with -3.51% (inactive).
As for `Cc1c(Cl)cccc1NC(=O)NCCCN1CCCC1=O`, the figure is -0.801% (inactive).
`COc1ccc(C2=NN(C(=O)CCC(=O)O)C(c3cccs3)C2)cc1OC` (stereo not given): the max response was -1.52% (inactive).
For the molecule `Cn1ncc2c(N3CCCCC3)nc(NCCCO)nc21`, the max response was -5.17% (inactive).
Then `O=S1(=O)CCOC[C@H](CC2CCCCC2)N1Cc1ccc(F)cc1`, with 17.1% (active); and `CCc1cccc(NC(=O)CCC(=O)O)c1`, with -2.1% (inactive).
With `COC(=O)c1c(C)[nH]c(C(=O)NCCc2ccc(S(N)(=O)=O)cc2)c1C`, the max response was -10.2% (inactive).
As for `COc1ccc2nc(Nc3nc4cc5c(cc4s3)OCCO5)sc2c1`, the max response was 33.1% (active).
Consider `Cc1cc(/C=N/Nc2ccc([N+](=O)[O-])cn2)c(C)n1-c1cccc(C(=O)O)c1`, for which the max response is 27.7% (active).
For the molecule `COc1ccc(/C=C(\C#N)C(=O)NCCCn2ccnc2)cc1`, the max response was -5.64% (inactive).
With `CCC(C)(C)NC(=O)C(c1ccc(OC)cc1)N(C(=O)CCC(=O)Nc1cc(C)on1)c1ccc(OC)cc1OC` (stereo not given), the max response is -1.05% (inactive).
Regarding `Cc1ccc(S(=O)(=O)N(C)c2nc3ccccc3n3c(C(C)C)nnc23)cc1`, the max response was 1.55% (inactive).
Then `O=C(Nc1ccc(Cl)cc1)OCc1cc(-c2ccccc2)on1`, with 22.5% (active); and `O=S(=O)(Nc1ccccc1Br)c1cccs1`, with -5.92% (inactive).
Regarding `CN=c1scc(-c2cc(OC)ccc2OC)n1/N=C/c1c(C)[nH]c2ccccc12`, the max response was 15.1% (active).
As for `C#CC(C)(C)NC(=O)c1cnc(-c2ccccc2)nc1-c1ccccc1`, the figure is 1.23% (inactive); as for `CNC(=O)C(NC(=O)c1ccccc1)=C(C)C`, 3.38% (inactive).
`O=C(N/N=C/c1cccc(Br)c1)c1ccc(N2CCCC2=O)cc1`: the max response is -5.81% (inactive).
For `N=C1C(c2nc3ccccc3[nH]2)=C(O)CN1NC(=O)c1c[nH]c2ccccc12`, the max response was 6.82% (inactive).
As for `COc1ccc(C[C@H]2CN3C(=NC[C@H]3C)N2CCNC(=O)CCC2CCCCC2)cc1`, the figure is 5.31% (inactive).
On to `Cc1c(C(=O)NCC2CCCO2)sc2nc(-c3ccccc3)cn12` (stereo not given), for which the max response is 78.5% (active).
On to `CN(C)Cc1c(C#N)c2ccccc2n1C`, for which the max response was -3.13% (inactive).
